# ± gives the standard deviation of the averaged measurements. Whole data set: some 25,000 sequences, median “ln(normalized median fluorescence intensity)” near 8.6, cut for the highest 2% near 10. For the sample, the highest values were picked, then their nearest neighbours and some sequences at random.
# Test system: PfAP2-EXP AP2 domain (GST-tagged)
# Experiment: gcPBM binding intensity (ln(normalized median fluorescence intensity)); higher = stronger DNA binding
# In short: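 GST-fused DNA-binding domains of P. falciparum, expressed in E. coli, were applied at about 25 μg on average for 1 h to an Agilent 4 × 180k array of primer-extended double-stranded 36-bp intergenic genomic probes and negative controls. Binding intensity is the highest Masliner-normalised natural-log median intensity across replicate spots of either probe orientation, measured with Alexa488 anti-GST antibody and a 488 nm scan.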
row,Sequence,gcPBM binding intensity (ln)
1,TATATATCTATATATTGTACATATGTTTGTATGTGT [XGTACX_site7420],8.54 ± 0.29
2,ATGAAGATTTAAAAATGTACATATGATCTATGTCCT [XGTACX_site8409],8.38 ± 0.36
3,AAATTTCAATAATCTACACACATAAAAAAACAAAAG [CACACA_site1702],8.82 ± 0.52
4,ATTCTACACCCACATACACACATATATATATATATA [CACACA_site3426],10.2 ± 0.26
5,ATATATATATATATATGTACATATATTTGTAATGTC [XGTACX_site8074],10.2 ± 0.43
6,TAATAAAATGTACACGCATGCAATAGAATATAAAGT [TGCATGCA_site905],10.3 ± 0.79
7,ATAAATAATATAAATACACACTAAAAAAAATATATA [CACACA_site4456],8.62 ± 0.54
8,AAGTACCATATAGGCACACATATATATATATATATA [CACACA_site3282],10.2 ± 0.34
9,TATATATATATATATTTTTTTTTTTTATGCACATGG [CACACA_negctrl_site1573],10.1 ± 0.36
10,AAATGTACAGGACGCACACACATATTTATATTTATA [CACACA_site7689],8.55 ± 0.33
11,GTGTAGTTAAAAAAAAGTACAGATTTTTTTTTTTTT [XGTACX_site849],8.43 ± 0.092
12,CTTTTAAATTATTTTTGTACATAATTATATATATAT [XGTACX_site4128],9.4 ± 0.32
13,AACATATATATAATATGTACATAATATATATAAATG [XGTACX_site1161],8.52 ± 0.3
14,AAATTAAATGTAAGCACACATAAATTATACTCATAT [CACACA_site5782],8.36 ± 0.33
15,TAAATAAATATATATACACACATATATATATATATA [CACACA_site598],10.1 ± 0.36
16,TTTTTAATTTTTTTTAAACACACACCGTACATTCAA [CACACA_site7925],8.54 ± 0.38
17,GACCATGTTAACAAAGCATGCATCTCTATATGTTTA [TGCATGCA_site358],8.87 ± 0.49
18,TACGTTCTGATATATACACACCTGGTATTAATTATG [CACACA_site7113],8.93 ± 0.46
19,AAAAAAAAAAAAAACACACACATATATATATATATA [CACACA_site1891],10.2 ± 0.3
20,TTTCCTAGCACATGCACACAAAAAAAAAAAAAAAAA [CACACA_site1404],8.35 ± 0.35
21,CAAAATTGACATGACGCACACAAGTGTAGATATTTT [CACACA_site1250],8.57 ± 0.4
22,ATACACTAGAAAATTTTATAGTATTATTAATGTTAA [GTGCAC_negctrl_site101],8.19 ± 0.42
23,GTATGTTTAATTTTAGTGCAATTATAAATATTTTAA [GTGCAC_site9531],8.62 ± 0.18
24,TATATATATATATATAGTACATATTTATATATGAAA [XGTACX_site8488],10.1 ± 0.36
25,GAAGGAATATACAATTGTACTTGGCAAAAAAAAAAA [XGTACX_site1884],8.74 ± 0.67

row,Sequence,gcPBM binding intensity (ln)
1,CCATTCAAATTTCGCACACACATACAAAAAAAAAAA [CACACA_site3093],8.59 ± 0.42
2,ATCTTTTCATATTGCTGTACAAATTATTTTCATTCG [XGTACX_site492],9.05 ± 0.45
3,GCCATTAATTTATACACACACATTATGATTTTTTAT [CACACA_site754],8.86 ± 0.28
4,AATATTTTTTTTTAAACATGCATATTTGCATTACCC [TGCATGCA_site437],8.58 ± 0.41
5,CCTAAATAAATGGACACACACATATATATATATATA [CACACA_site1439],10.2 ± 0.32
6,AAAATAATGTATATATGTACATATAAATATATATAT [XGTACX_site8081],9.32
7,TAAAAAATAAAATACACACACATATATATATATATA [CACACA_site1323],10.2 ± 0.64
8,TAATGATAAATACATACACACAAAAAATGATATATA [CACACA_site7258],8.6 ± 0.32
9,AATATACAAAATATCACACATATAAAATAATATATA [CACACA_site6067],8.27 ± 0.5
10,TGTAGTCTGGAGAAACGTACACAGTATCTGGTAACA [XGTACX_site4938],8.34 ± 0.36
11,TAGAAATAAGAAAAATGTACATATAATATTGAAAGT [XGTACX_site3043],9.17 ± 0.35
12,ATTATATATGTATAAATATGCTATATATATATATAT [GTGCAC_negctrl_site430],10.3 ± 0.17
13,ATATATATTTATATATGTACATATTTTTGTGTATTT [XGTACX_site1183],8.55 ± 0.43
14,AATATTATATATATGGGTACTAATTCCTTTAATTTC [XGTACX_site102],8.15 ± 0.3
15,TTTTTTTTTTTTTAAACATGCAAAATATATAATTTT [TGCATGCA_site633],8.46 ± 0.36
16,ATTTTTAAATACAGTACACACATGGGTTTAAATTAT [CACACA_site2884],8.63 ± 0.38
17,GTTAATATACTTAATACACACACGAATATATATAAA [CACACA_site1181],8.69 ± 0.35
18,GGGAGGATATTACACAGTACCCAGAAAATCTACGGA [XGTACX_site2551],8.8 ± 0.43
19,GTGTTTTTTTTAGATTGTACATATATATATATATAT [XGTACX_site4562],10.3 ± 0.33
20,TATATAGTAATTTATTCACACAATTGGCACACCTCA [CACACA_site4679],8.71 ± 0.35
21,ATAAGAAGGAACATAAATATATCATAAAAAAAAAAA [GTGCAC_negctrl_site169],8.56 ± 0.35
22,GTATATATATATATATATATATATTTTTATTTATTT [CACACA_negctrl_site589],8.65 ± 0.18
23,AATACATACGGACACACACACACATATATATATATA [CACACA_site5884],10.3 ± 0.17
24,TTCAAAATAAAAAATTCACACACATATATATATATA [CACACA_site8653],10 ± 0.45

# Source: the supplement of paper PMC11417369
